What all share (experiment): DAPPL (digital affinity profiling via proximity ligation, sequencing); 10 mM Tris-HCl pH 7.5, 50 mM NaCl, 1 mM DTT, 4% glycerol, room temperature, 30 min; GST-TFs on glutathione beads, 16-mer random dsDNA library, 0.1% formaldehyde crosslink after washing; high values mean tight binding
Conditions in all cases: protein: recombinant; tags: N-terminal GST; dsDNA, one strand shown

One assay deals with T1, FLI1 (Homo sapiens, UniProt Q01543 1-452).
T1 sequence: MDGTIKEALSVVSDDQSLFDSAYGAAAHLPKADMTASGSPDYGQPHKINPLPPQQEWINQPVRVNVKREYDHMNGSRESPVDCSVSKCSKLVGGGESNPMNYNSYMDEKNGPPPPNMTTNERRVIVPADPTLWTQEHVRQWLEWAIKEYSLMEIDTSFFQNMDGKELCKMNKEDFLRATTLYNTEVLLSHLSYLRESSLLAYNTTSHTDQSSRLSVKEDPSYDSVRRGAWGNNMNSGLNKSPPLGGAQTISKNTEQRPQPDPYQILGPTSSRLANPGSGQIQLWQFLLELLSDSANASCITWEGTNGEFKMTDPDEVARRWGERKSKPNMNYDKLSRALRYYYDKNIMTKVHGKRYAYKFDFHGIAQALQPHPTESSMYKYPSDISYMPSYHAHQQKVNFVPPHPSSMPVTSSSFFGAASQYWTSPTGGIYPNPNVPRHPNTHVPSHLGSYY
An outline of the steps: (§1)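 Pools of DNA-barcoded human transcription factors, expressed in yeast as GST fusions on glutathione beads and combined with a tag-only sample, were incubated with 200 nmole of a 16-mer random double-stranded DNA library. Incubation took 30 min at room temperature in Tris/NaCl/DTT/glycerol buffer and was followed by washing, 0.1% formaldehyde crosslinking, proximity ligation (BsaI/T4 ligase, 1 h, 37 °C), PCR amplification and sequencing on an Illumina NextSeq500. Binding signal is the ratio of a hexamer's read frequency for a factor to its frequency for the tag-only sample.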

The next assay deals with T2, ELK1 (Homo sapiens, UniProt P19419 1-428).
T2 sequence: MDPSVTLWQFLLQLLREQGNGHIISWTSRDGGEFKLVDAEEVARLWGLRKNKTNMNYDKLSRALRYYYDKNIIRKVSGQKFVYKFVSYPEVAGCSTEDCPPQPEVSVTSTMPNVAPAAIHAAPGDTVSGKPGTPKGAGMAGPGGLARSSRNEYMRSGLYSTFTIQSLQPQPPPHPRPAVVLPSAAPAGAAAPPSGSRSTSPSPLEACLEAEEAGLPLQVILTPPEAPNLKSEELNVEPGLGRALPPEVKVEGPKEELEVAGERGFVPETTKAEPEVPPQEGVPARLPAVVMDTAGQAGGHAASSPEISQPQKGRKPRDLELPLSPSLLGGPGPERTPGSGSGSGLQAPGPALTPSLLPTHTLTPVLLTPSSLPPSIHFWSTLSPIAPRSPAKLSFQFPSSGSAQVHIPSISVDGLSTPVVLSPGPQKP
The method, boiled down:
as §1

For another assay, the target named is T3, ERG (Homo sapiens, UniProt P11308 1-479).
T3 sequence: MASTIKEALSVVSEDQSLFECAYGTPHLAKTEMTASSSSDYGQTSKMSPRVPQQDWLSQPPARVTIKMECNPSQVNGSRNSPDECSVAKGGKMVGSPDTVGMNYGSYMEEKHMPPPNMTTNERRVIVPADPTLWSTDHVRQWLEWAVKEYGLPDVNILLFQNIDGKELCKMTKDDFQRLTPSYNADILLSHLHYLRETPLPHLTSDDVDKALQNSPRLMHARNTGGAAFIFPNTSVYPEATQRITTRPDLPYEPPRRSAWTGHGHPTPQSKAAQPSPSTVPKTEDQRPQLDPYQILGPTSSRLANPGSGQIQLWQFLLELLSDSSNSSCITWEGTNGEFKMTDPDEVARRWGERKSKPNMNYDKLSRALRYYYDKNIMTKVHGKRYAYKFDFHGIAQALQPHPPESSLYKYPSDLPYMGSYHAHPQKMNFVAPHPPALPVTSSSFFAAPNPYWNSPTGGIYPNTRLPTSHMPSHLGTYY
The method, boiled down:
as §1

The target in a further assay is ELF1 (Homo sapiens, UniProt P32519 1-619). An outline of the steps: as §1
For the next assay, the target named is T4, EHF (Homo sapiens, UniProt Q9NZC4 1-300).
T4 sequence: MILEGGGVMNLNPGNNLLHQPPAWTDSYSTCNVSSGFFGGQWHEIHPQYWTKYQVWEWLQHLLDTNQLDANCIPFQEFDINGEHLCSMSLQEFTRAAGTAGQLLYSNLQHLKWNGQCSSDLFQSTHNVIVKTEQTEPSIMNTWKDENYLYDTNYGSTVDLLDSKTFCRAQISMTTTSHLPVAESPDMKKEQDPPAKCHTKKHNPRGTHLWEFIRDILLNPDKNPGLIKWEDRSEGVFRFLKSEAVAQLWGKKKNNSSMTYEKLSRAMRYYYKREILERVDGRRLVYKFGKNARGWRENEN
The method, boiled down:
as §1

For another assay, the target named is SPIB (Homo sapiens, UniProt Q01892 1-262). The method, boiled down:
as §1

The target in the next assay is T5, FEV (Homo sapiens, UniProt Q99581 1-238).
T5 sequence: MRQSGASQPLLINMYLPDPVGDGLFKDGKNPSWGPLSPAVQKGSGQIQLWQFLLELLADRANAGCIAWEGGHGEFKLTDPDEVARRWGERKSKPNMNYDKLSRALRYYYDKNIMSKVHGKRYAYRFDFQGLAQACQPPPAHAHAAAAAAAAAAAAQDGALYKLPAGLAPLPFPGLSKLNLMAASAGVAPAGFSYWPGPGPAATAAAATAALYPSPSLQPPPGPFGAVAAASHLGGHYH
The method, boiled down: as §1

The target of a further assay is ETV5 (Homo sapiens, UniProt P41161 1-510). An outline of the steps: as §1
A further assay addresses T6, SPIC (Homo sapiens, UniProt Q8N5J4 1-248).
T6 sequence: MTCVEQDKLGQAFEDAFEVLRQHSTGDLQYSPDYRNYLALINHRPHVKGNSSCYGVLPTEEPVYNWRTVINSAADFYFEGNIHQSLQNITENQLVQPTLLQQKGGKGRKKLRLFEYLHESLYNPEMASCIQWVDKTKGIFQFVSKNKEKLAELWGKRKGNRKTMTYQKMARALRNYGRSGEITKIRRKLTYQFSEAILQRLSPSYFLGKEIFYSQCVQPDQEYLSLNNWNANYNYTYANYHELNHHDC
An outline of the steps:
as §1

In the next assay the target is ELF4 (Homo sapiens, UniProt Q99607 1-663). An outline of the steps:
as §1

Another assay addresses ETV1 (Homo sapiens, UniProt P50549 1-477). The method, boiled down:
as §1

The next assay deals with T7, ERF (Homo sapiens, UniProt P50548 1-548).
T7 sequence: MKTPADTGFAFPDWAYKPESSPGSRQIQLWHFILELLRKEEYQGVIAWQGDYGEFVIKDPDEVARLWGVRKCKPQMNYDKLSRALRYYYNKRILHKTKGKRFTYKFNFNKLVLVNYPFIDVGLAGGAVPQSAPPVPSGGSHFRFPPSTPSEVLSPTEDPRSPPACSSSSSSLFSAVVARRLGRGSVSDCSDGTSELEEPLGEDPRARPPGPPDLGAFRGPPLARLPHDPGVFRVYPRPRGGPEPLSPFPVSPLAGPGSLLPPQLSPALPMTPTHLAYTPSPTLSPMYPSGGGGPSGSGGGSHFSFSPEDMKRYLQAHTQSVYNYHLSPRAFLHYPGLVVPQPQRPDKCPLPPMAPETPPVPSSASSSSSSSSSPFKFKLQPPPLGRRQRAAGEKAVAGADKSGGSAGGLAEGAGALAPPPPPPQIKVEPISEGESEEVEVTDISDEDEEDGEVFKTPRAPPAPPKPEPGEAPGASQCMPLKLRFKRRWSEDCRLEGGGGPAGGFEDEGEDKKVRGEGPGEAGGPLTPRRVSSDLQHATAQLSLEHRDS
The method, boiled down: as §1

For the next assay, the target named is T8, ETV3L (Homo sapiens, UniProt Q6ZN32 1-361).
T8 sequence: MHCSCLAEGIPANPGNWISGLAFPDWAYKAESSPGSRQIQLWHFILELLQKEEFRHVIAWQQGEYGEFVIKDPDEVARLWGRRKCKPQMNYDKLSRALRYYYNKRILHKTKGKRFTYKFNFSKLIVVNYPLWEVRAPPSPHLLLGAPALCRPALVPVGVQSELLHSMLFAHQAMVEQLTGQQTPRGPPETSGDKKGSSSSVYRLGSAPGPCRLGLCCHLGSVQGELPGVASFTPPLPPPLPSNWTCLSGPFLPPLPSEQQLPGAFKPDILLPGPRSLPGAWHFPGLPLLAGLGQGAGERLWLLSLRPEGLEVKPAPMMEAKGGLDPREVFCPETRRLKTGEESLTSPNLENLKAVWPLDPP
The method, boiled down: as §1

The target of another assay is T9, ETS2 (Homo sapiens, UniProt P15036 1-469).
T9 sequence: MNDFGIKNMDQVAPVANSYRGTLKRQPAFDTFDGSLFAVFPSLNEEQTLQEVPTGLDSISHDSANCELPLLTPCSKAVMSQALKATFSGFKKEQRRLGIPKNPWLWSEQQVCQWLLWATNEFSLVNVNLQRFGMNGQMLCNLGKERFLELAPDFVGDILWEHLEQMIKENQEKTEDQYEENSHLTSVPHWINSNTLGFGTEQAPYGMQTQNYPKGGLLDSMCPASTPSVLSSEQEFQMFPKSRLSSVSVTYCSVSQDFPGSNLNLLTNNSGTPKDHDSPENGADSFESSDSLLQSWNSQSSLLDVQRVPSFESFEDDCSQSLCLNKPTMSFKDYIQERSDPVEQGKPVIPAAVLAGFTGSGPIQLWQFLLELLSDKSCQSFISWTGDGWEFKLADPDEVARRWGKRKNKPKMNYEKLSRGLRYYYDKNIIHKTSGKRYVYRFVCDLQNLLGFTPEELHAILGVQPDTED
An outline of the steps:
as §1

A further assay addresses T10, SPDEF (Homo sapiens, UniProt O95238 1-335).
T10 sequence: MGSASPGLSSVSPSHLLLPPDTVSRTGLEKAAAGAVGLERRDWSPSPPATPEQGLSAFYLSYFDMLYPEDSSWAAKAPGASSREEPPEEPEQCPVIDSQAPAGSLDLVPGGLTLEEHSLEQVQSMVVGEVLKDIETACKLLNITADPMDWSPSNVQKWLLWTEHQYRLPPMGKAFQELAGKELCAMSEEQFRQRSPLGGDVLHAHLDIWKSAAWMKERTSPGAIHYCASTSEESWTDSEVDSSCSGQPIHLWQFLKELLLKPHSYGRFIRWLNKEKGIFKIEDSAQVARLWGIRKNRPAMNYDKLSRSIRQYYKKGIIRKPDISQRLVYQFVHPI
An outline of the steps:
as §1

The target in another assay is T11, ELF5 (Homo sapiens, UniProt Q9UKW6-2 1-255).
T11 sequence: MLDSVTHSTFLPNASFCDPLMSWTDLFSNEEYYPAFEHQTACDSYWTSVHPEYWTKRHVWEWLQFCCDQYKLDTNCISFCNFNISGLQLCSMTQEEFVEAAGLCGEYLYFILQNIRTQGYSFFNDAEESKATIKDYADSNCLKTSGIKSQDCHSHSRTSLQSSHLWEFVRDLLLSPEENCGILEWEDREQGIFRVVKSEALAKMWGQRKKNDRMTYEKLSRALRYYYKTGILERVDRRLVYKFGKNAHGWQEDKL
The method, boiled down: as §1

For the next assay, the target named is T12, ETV3 (Homo sapiens, UniProt P41162-2 1-143).
T12 sequence: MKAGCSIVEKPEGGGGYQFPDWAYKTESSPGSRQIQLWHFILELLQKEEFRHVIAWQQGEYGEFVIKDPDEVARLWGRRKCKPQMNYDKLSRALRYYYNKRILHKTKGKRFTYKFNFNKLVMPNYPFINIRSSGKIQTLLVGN
An outline of the steps:
as §1

In the next assay the target is ETV6 (Homo sapiens, UniProt P41212 1-452). The method, boiled down:
as §1

This passage reports binding signal results from PMC7862700, “An all-to-all approach to the identification of sequence-specific readers for epigenetic DNA modifications on cytosine”.

Sequence of ETV5 (P41161 whole entry): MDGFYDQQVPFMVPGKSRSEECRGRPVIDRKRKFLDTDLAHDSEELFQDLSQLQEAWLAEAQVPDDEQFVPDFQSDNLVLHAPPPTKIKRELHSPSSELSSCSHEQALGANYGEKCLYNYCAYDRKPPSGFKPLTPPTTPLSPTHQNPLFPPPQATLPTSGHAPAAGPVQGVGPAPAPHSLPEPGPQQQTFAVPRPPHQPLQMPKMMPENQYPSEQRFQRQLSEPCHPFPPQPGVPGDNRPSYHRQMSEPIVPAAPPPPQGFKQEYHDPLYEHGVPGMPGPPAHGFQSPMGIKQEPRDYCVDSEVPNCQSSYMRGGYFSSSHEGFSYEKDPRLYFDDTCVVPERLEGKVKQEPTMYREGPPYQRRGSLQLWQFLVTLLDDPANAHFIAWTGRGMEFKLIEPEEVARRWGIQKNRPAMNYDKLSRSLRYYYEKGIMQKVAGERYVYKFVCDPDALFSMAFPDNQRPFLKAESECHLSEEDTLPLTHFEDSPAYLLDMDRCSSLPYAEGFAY
Sequence of SPIB (Q01892 whole entry): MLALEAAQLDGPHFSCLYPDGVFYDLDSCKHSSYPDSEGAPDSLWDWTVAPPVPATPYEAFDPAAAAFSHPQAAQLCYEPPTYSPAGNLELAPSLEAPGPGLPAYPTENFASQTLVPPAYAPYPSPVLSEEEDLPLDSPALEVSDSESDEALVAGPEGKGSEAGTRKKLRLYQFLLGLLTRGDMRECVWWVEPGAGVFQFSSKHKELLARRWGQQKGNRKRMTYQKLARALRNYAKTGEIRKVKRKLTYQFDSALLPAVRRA
Sequence of ELF1 (P32519 whole entry): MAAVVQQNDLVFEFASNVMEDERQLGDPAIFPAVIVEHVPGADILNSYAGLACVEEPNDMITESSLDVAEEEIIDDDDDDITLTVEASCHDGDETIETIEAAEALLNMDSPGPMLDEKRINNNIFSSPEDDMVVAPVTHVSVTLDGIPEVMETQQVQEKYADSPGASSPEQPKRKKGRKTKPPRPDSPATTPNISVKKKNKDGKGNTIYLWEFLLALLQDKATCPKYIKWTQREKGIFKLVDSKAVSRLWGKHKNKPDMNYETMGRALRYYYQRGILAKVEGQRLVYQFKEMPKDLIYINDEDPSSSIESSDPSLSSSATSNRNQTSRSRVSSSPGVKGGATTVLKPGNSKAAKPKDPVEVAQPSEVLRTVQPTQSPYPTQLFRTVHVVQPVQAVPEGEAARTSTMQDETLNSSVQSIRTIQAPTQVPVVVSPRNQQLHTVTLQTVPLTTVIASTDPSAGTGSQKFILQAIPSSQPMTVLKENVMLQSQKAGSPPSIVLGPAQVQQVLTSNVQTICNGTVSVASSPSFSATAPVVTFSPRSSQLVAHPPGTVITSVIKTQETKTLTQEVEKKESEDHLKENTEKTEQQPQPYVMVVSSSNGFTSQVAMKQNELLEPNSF
Sequence of ETV6 (P41212 whole entry): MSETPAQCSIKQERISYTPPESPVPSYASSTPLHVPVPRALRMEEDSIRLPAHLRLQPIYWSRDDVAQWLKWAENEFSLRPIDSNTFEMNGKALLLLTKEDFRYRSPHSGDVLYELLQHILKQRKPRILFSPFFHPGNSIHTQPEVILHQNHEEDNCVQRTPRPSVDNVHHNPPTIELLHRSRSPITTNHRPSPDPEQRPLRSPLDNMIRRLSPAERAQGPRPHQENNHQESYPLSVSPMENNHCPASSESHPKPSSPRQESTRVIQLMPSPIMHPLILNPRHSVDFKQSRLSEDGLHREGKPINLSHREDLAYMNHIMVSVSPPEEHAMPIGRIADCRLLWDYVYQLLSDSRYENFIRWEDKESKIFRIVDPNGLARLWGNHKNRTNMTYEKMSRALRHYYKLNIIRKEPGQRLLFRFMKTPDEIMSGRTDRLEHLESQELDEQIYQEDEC
Sequence of ELF4 (Q99607 whole entry): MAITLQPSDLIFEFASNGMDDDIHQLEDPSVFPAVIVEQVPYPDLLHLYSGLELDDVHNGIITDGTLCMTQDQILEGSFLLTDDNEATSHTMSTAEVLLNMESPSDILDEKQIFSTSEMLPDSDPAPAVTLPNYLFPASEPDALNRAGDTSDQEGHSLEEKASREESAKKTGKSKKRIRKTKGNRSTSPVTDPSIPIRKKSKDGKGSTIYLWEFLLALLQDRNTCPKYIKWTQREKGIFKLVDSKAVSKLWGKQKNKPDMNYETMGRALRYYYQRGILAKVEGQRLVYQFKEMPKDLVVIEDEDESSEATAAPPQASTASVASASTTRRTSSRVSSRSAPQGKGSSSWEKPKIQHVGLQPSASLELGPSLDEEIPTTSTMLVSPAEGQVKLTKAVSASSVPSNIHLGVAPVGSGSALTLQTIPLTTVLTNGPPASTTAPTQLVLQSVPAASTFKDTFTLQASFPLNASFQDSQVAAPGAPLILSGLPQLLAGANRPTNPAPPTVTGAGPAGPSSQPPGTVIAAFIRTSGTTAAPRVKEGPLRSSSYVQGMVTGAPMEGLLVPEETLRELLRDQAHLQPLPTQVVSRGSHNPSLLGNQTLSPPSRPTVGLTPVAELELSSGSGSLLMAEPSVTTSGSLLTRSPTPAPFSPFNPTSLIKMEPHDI
Sequence of ETV1 (P50549 whole entry): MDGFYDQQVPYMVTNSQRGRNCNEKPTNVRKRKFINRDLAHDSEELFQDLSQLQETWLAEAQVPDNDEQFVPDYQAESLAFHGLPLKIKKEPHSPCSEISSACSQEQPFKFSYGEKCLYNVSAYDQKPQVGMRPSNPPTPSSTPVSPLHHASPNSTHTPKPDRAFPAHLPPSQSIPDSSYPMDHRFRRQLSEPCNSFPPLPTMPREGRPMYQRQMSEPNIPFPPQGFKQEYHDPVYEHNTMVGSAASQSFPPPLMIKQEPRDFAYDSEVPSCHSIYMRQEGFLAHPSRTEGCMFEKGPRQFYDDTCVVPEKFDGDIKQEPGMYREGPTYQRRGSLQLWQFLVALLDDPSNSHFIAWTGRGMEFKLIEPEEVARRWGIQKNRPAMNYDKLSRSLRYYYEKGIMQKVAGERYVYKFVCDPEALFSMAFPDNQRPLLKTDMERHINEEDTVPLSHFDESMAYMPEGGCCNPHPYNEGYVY

As to TAACCG, the binding signal in the assay with FLI1 is 1.06 fold enrichment (6-mer frequency, TF over GST control); in the assay with ELK1, 1.05 fold enrichment (6-mer frequency, TF over GST control); with ERG, 1.06 fold enrichment (6-mer frequency, TF over GST control); with ELF1, 1.1 fold enrichment (6-mer frequency, TF over GST control); with EHF, 1.06 fold enrichment (6-mer frequency, TF over GST control); with SPIB, 1.18 fold enrichment (6-mer frequency, TF over GST control). Besides, the binding signal in the assay with FEV was 1.25 fold enrichment (6-mer frequency, TF over GST control); with ETV5, 1.07 fold enrichment (6-mer frequency, TF over GST control); in the assay with SPIC, 1.08 fold enrichment (6-mer frequency, TF over GST control); with ELF4, 1.06 fold enrichment (6-mer frequency, TF over GST control); with ETV1, 1.09 fold enrichment (6-mer frequency, TF over GST control); with ERF, 1.12 fold enrichment (6-mer frequency, TF over GST control). The binding signal in the assay with ETV3L is 1.08 fold enrichment (6-mer frequency, TF over GST control); with ETS2, 1.07 fold enrichment (6-mer frequency, TF over GST control); in the assay with SPDEF, 1.1 fold enrichment (6-mer frequency, TF over GST control); with ELF5 it was 1.05 fold enrichment (6-mer frequency, TF over GST control); with ETV3 it was 1.09 fold enrichment (6-mer frequency, TF over GST control); with ETV6 it was 1.08 fold enrichment (6-mer frequency, TF over GST control).
